42 sequences from article PMC7819943, “Rice protein-binding microarrays: a tool to detect cis-acting elements near promoter regions in rice” can be followed below.

Whole data set: some 39,000 sequences, median “fluorescence intensity (a.u.)” near 4,300, cut for the highest 2% near 39,000. The entries come from a sample that favours the highest values as a whole.

The target of this assay is T1, OsSMF1 (Oryza sativa, UniProt Q6ZLB0 1-436).
T1 sequence: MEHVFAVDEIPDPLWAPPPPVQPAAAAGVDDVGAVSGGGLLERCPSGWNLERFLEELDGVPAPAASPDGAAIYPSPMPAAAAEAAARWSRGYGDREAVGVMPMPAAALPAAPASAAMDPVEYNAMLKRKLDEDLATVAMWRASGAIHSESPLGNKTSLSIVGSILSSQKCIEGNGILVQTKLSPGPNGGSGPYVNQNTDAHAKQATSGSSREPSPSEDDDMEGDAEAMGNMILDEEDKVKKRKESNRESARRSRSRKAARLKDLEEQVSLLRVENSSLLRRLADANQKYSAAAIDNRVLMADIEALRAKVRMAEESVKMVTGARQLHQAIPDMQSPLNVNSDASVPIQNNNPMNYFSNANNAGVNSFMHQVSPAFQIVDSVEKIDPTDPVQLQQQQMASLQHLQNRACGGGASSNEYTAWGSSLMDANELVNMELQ
In words: protein-binding microarray (RPBM); PBS, 2% BSA, 51.3 ng/ul salmon testes DNA, 50 uM zinc acetate, 200 nM TF, 25 C, 1 h; high values mean tight binding. To be noted: protein: recombinant; tags: N-terminal polyhistidine and DsRed monomer fusion (pET32a); chain copies: 2; label: CyDye5-dUTP incorporated in the synthesized complementary strand; 3' TTTTT single-stranded linker to array surface; dsDNA, one strand shown. The gist of the method: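 Ni–NTA purification followed expression in E. coli BL21-CodonPlus of transcription factors fused N-terminally to a polyhistidine tag and DsRed. At 200 nM in PBS with 2% BSA, salmon testes DNA and 50 µM zinc acetate, the protein was incubated for 1 h at 25 °C with a custom Agilent array that had been primer-extended with Cy5-dUTP and blocked with 2% BSA. After washing, the array was read on an Axon 4000B scanner. The binding signal is per-feature fluorescence intensity in arbitrary units.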
Consider “CTCCTCCATTGCCAGTTGCTACTCATCCTCATCCTCTCCACGGAGTCACCTAGTGCAG”, for which the binding signal is 22600 fluorescence intensity (a.u.).
The figure for “GAGGGTTTTAATTACTCACTGACATGTAGGGTCACGGGGTCGGAGTCACCTAGTGCAG” is 4390 fluorescence intensity (a.u.).
With “GGAATGGATAGTGTTCTCGGAAGGAAATTGGTGCTGATGTCGGAGTCACCTAGTGCAG”, the binding signal was 45600 fluorescence intensity (a.u.).
On to “TAGGGGAGCCTCGACACGACGCCGCTGGCGTGGCGCGTCCCGGAGTCACCTAGTGCAG”, for which the binding signal was 9370 fluorescence intensity (a.u.).
The figure for “AGTGGCAGGGGTGTGGGGATTGCCGGCTTGCCGCGGAGGACGGAGTCACCTAGTGCAG” is 3530 fluorescence intensity (a.u.); for “ACCACACCTTGTCAAAACTTCAGTAACAGCAGAAGTTACACGGAGTCACCTAGTGCAG” it is 3140 fluorescence intensity (a.u.); for “TGCCCACGCCGCGCCGCCGCCTCCTCCTCCTCCTCCTCCTCGGAGTCACCTAGTGCAG” it is 46900 fluorescence intensity (a.u.).
To “CGACCTGAGGTTGGCGGTCGGCATGACGTCACGGGTGGGACGGAGTCACCTAGTGCAG” belongs 24200 fluorescence intensity (a.u.).
“GTCTGGAGAGCCAGAGGAGAGGAGTAGCGGACGCGGTGCCCGGAGTCACCTAGTGCAG”: the binding signal was 26700 fluorescence intensity (a.u.).
The figure for “GATAACCGTAACTAACCGGCTTGGTCAGCAAGCCAAAGTGCGGAGTCACCTAGTGCAG” is 6310 fluorescence intensity (a.u.); for “ACGCATGGATCCACGTGACGTCACGCCACGTCATCCACCACGGAGTCACCTAGTGCAG” it is 60800 fluorescence intensity (a.u.).
“AGTATGAAAGACCTGAGGATGACCCGGATTATATTCCTATCGGAGTCACCTAGTGCAG”: the binding signal was 3320 fluorescence intensity (a.u.).
With “ACTTACACAGTAATTACACCTCACTTACACCCGCTTACACCGGAGTCACCTAGTGCAG”, the binding signal is 5410 fluorescence intensity (a.u.).
As to “CGCCGCCACAACCGCGCGCCGTCACCGCCGCGTGCCGTCACGGAGTCACCTAGTGCAG”, the binding signal is 5070 fluorescence intensity (a.u.).
Regarding “ACCTTGAGTTTGAGTGCGATTCCTCCCTTCTTTCGGTCACCGGAGTCACCTAGTGCAG”, the binding signal is 21100 fluorescence intensity (a.u.).
Regarding “TTTAATTGTTCTGCGATTACGGTAGAAATAGATCGGGCTTCGGAGTCACCTAGTGCAG”, the binding signal was 3210 fluorescence intensity (a.u.).
The figure for “CTCTCCTCCTTTCTTCTCCAAGTCAACAGTTCCTACGCTACGGAGTCACCTAGTGCAG” is 3360 fluorescence intensity (a.u.).
Regarding “GCTTATCGATAAACTCAGTGTATTTGCATTCAAATTTTGACGGAGTCACCTAGTGCAG”, the binding signal is 3660 fluorescence intensity (a.u.).
For the sequence “GCAGGAGCAAAGCGCTTACTTTTGCCTCACACTGTATAGTCGGAGTCACCTAGTGCAG”, the binding signal is 45400 fluorescence intensity (a.u.).
Regarding “ACCCATTTTCAGTGGCAGGGTTATTGACACCACACTCACACGGAGTCACCTAGTGCAG”, the binding signal is 3140 fluorescence intensity (a.u.).
Regarding “GTTAATTAATACTCTCCGTTTCATATTATAAGGCGTTTGACGGAGTCACCTAGTGCAG”, the binding signal was 26400 fluorescence intensity (a.u.).
With “GCCCGCCCGTCCCGTCCGACGTCCGCGTCACGCACGCGCGCGGAGTCACCTAGTGCAG”, the binding signal was 7940 fluorescence intensity (a.u.).
Regarding “TGTCAAATCATGACGCAATTAGGCTCAGAAGATTCGTCTCCGGAGTCACCTAGTGCAG”, the binding signal was 4030 fluorescence intensity (a.u.).
For the sequence “TCACGAGCCGACACGTGTCTCCTGACGTGGTACCCTTTCCCGGAGTCACCTAGTGCAG”, the binding signal is 21900 fluorescence intensity (a.u.).
With “GTCAGTGTGGCCACGTCAGCATCCTCTCTTTTCCTCTCTTCGGAGTCACCTAGTGCAG”, the binding signal is 40800 fluorescence intensity (a.u.).
With “AATTTCAGTACTCAGTTCATTAAATTAATTAAAGAAAGGCCGGAGTCACCTAGTGCAG”, the binding signal is 51100 fluorescence intensity (a.u.).
For the sequence “ATGATGAGTAGGAGTTTGTGCAGGTGGACGGCGGTGGTGGCGGAGTCACCTAGTGCAG”, the binding signal is 3180 fluorescence intensity (a.u.).
Take “GCCTCGAACGACGTGTGGACGCGATGGAAGATGCGTTCTGCGGAGTCACCTAGTGCAG”: the binding signal was 3210 fluorescence intensity (a.u.).
For “CGGCGCCTAGACTGCGTATCGTAGCTGTCGAACGTGTCGTCGGAGTCACCTAGTGCAG”, the binding signal is 3640 fluorescence intensity (a.u.).
“TATCCATGGTGTTTAACAATATATCACTGGATACACGTGTCGGAGTCACCTAGTGCAG”: the binding signal is 9700 fluorescence intensity (a.u.).
For “ACACTTATCGACGTGCCAGCGCGACGCAATATGCTCCGATCGGAGTCACCTAGTGCAG”, the binding signal was 5400 fluorescence intensity (a.u.).
To “CGGCAGCCACCTCCCCACTCCATCCTCTCGTCCCCTTTTACGGAGTCACCTAGTGCAG” belongs 3870 fluorescence intensity (a.u.).
Take “CGTCGGCGGCGGCGGAGGGGAGGACGACGTGGTCGACCTCCGGAGTCACCTAGTGCAG”: the binding signal was 3590 fluorescence intensity (a.u.).
On to “GGTGGCGGCGCGGGCCGGGCGGCGGCGGCGGCGGCGGCTCCGGAGTCACCTAGTGCAG”, for which the binding signal is 40400 fluorescence intensity (a.u.).
Regarding “TGGTGCTGGTCCTCAACATGCATGTGCTATGGCAAGATCCCGGAGTCACCTAGTGCAG”, the binding signal was 42800 fluorescence intensity (a.u.).
“CCTAATTAATCCATAATTATCAAAAGTTTACTGTAGCATCCGGAGTCACCTAGTGCAG”: the binding signal is 27800 fluorescence intensity (a.u.).
For the sequence “AATCTCGGTGCTGAGTGGACATGAATGAATGATGGAATCTCGGAGTCACCTAGTGCAG”, the binding signal is 4150 fluorescence intensity (a.u.).
As for “GTGTGATTATCTTCTCCATACCATCTCGTGCTACATGCGCCGGAGTCACCTAGTGCAG”, the binding signal was 40000 fluorescence intensity (a.u.).
For “TTGTTTCACCGCTTACGCCACGTGCGCCGCTCAGCTGTATCGGAGTCACCTAGTGCAG”, the binding signal is 9840 fluorescence intensity (a.u.).
As to “CGTAGAGGAATAACAATGGAACGTCATCCCTCTCTGTTCGCGGAGTCACCTAGTGCAG”, the binding signal is 4120 fluorescence intensity (a.u.).
With “TCCTTCTTCCTTGGCCTCTTCCTAATGACAAGCCCTTGCGCGGAGTCACCTAGTGCAG”, the binding signal is 3610 fluorescence intensity (a.u.).
To “TCACTTCTCTCCTCCACATGTGCATACAACTGACTTATAACGGAGTCACCTAGTGCAG” belongs 4660 fluorescence intensity (a.u.).
